Screening results from PubChem BioAssay.
S1P2 antag: antagonists of human S1P2 receptor; O95136; 0.21% of 97,000 active; AID 736; cell-based S1P2 antagonist assay, inhibition at 5 uM; inhibition, % at 5 µM; in the data active = inhibition above about 45%;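 note: CRE beta-lactamase reporter cells expressing human S1P2 stimulated with S1P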
GALR2 agonist: activates the human galanin receptor 2 | activation, % (concentration not given with the values) | 0.48% of 140,000 active | O43603 | GALR2-expressing cells, agonist activation read-out; in the data active = activation above about 5%, passing the limit was not always enough
Target sequence (O43603 whole entry, looked up): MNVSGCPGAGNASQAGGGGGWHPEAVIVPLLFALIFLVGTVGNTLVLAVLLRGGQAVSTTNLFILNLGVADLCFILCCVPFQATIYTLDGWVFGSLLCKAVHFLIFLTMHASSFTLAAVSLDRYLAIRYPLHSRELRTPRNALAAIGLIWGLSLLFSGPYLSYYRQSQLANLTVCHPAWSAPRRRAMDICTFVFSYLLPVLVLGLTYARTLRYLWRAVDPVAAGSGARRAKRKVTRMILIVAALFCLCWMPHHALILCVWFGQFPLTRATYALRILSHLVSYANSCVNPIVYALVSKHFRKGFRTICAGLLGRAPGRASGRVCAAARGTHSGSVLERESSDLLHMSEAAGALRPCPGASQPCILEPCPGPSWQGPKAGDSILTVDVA
GALR2 antag: antagonists of human galanin receptor 2 (GALR2); O43603; GALR2-expressing cells, antagonist mode; inhibition, % at 4 µM; 0.39% of 140,000 active; AID 828;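 note: cells stimulated with galanin 1-16 at roughly its EC80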
S1P2 agonist: agonists of human S1P2 receptor; S1P2-expressing cell line, agonist reporter read-out; O95136; activation, % at 4.5 µM; 0.46% of 97,000 active; in the data active = activation above about 16%
GALR2 ag confirm: confirmation of human galanin receptor 2 (GALR2) agonists | GALR2-expressing cells, agonist activation | AID 864 | activation, % at 5.6 µM | 10% of 460 active | shares compounds with GALR2 agonist; in the data active = activation above about 8.4%
BLA act counter: beta-lactamase activation, GALR2 counterscreen. activation, % at 5.6 µM. 10% of 460 active. AID 865. shares compounds with GALR2 agonist. CHO NFAT-bla reporter, beta-lactamase FRET activation;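 active = activation above the screen-wide mean activation plus 3 SD, cut at about 8% in these data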
GALR2 ant conf: GALR2 (human) antagonism confirmed. GALR2-expressing cells, antagonist mode, inhibition. inhibition, % at 4 µM. shares compounds with GALR2 antag. 60% of 480 active. AID 866;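 note: cells stimulated with galanin at about its EC80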
BLA inhib ctr: inhibits beta-lactamase reporter in GALR2 antagonist counterscreen; shares compounds with GALR2 antag; CHO NFAT-BLA reporter, beta-lactamase FRET, thapsigargin-stimulated; inhibition, % at 4.2 µM; 36% of 480 active; AID 867;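 active = inhibition above the mean inhibition across tested compounds plus 3 SD, cut at about 27% in these data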
Each line names hits and unclear results; the compound was inactive in the other large screens (follow-up assays come after a bar, where shown); ! = repeats disagree. The list is not random: actives were taken first. Their share in the collection is about 1.2%. Cut-off read from the data, not from the text of the source, unless noted: active = inhibition above about 27%; inactive = the rest.

N=C1c2ccccc2CN1CC(=O)c1ccccc1	none (no result: S1P2 antag, S1P2 agonist)
Cc1nc2c(c(C)nn2-c2ccccc2)c(C)c1CCC(=O)N1CCC2(CC1)OCCO2	none (no result: S1P2 antag, S1P2 agonist)
CC(C)CCNC(=O)c1c(N)n(CC2CCCO2)c2nc3ccccc3nc12 (centres undefined)	GALR2 agonist 31.6, S1P2 agonist 40.0
CC(C)OCCCNC(=O)c1c(N)n(CC2CCCO2)c2nc3ccccc3nc12 (centres undefined)	GALR2 agonist 12, S1P2 agonist 18
CC1CCN2c3nc4ccccn4c(=O)c3CC3(C(=O)N(C)C(=O)N(C)C3=O)C2C1 (centres undefined)	none
CCCCCn1c(N)c(C(=O)NCCN2CCOCC2)c2nc3ccccc3nc21	S1P2 agonist 16
Clc1ccc(COC(Cn2ccnc2)c2ccc(Cl)cc2Cl)c(Cl)c1 (centres undefined)	none (no result: S1P2 antag, S1P2 agonist)
CCN1/C(=C\C=C\C2=[N+](CC)c3ccccc3C2(C)C)C(C)(C)c2ccccc21	S1P2 antag 106
Cc1cc2c(C(C)C)c(O)c(O)c(C=O)c2c(O)c1-c1c(C)cc2c(C(C)C)c(O)c(O)c(C=O)c2c1O	none (no result: S1P2 antag, S1P2 agonist)
Cc1c2ccncc2c(C)c2c1[nH]c1ccccc12	GALR2 agonist 11.9 (no result: S1P2 antag, S1P2 agonist) | GALR2 ag confirm 12.6 | BLA act counter inactive
COc1ccc(OCC(=O)Nc2ccc(Cl)cc2C(=O)c2ccccc2)cc1	none | GALR2 ag confirm inactive | BLA act counter inactive
COc1ccc(CCNC(=O)c2c(N)n(CCN3CCOCC3)c3nc4ccccc4nc23)cc1	S1P2 agonist 26.9
COC(=O)C[C@]1(C(=O)OC)CN(C#N)N(c2ccc(Cl)cc2)C12c1ccccc1-c1ccccc12	GALR2 antag 40.2 | GALR2 ant conf 43.7 | BLA inhib ctr 31.8
C=CCn1c(O)c(/C=C2/C=CC=N2)c(=O)[nH]c1=O	GALR2 antag 35 (no result: S1P2 antag, S1P2 agonist) | GALR2 ant conf inactive | BLA inhib ctr inactive
O=P(NCc1ccccc1)(Oc1ccccc1)Oc1ccccc1	none (no result: S1P2 antag, S1P2 agonist)
CCCCCc1nc2ccccc2c(=O)n1-c1ccccc1[N+](=O)[O-]	none (no result: S1P2 antag, S1P2 agonist)
Cc1nc2ccc(Cl)cc2c(-c2ccccc2)c1C(=O)O	none (no result: S1P2 antag, S1P2 agonist)
CCCCn1c(N)c(C(=O)NCc2cccs2)c2nc3ccccc3nc21	GALR2 agonist 36, S1P2 agonist 18
C=CCNC(=O)c1c(N)n(Cc2ccco2)c2nc3ccccc3nc12	GALR2 agonist 6.4, S1P2 agonist 17.8
O=C(c1ccc2nc3ccc(Cl)cc3c(=O)n2c1)N1CCC2(CC1)OCCO2	none
CCCc1nc2ccc(Br)cc2c(=O)n1-c1ccc([N+](=O)[O-])c(C(F)(F)F)c1	none (no result: S1P2 antag, S1P2 agonist)
CCCCn1c(NS(=O)(=O)c2ccc(C)cc2)c(C(=O)OCC)c2nc3ccccc3nc21	GALR2 agonist 7.0 (no result: S1P2 antag, S1P2 agonist)
CCN(c1ccc(C(O)(C(=O)OC)C(F)(F)F)cc1)S(=O)(=O)c1ccccc1 (centres undefined)	GALR2 agonist 16 (no result: S1P2 antag, S1P2 agonist) | GALR2 ag confirm inactive | BLA act counter inactive
Cc1nn(Cc2ccc(Cl)cc2Cl)c(Cl)c1C(=O)Nc1ccc(OC(F)F)cc1	none (no result: S1P2 antag, S1P2 agonist)
Cc1cccn2c(=O)c3c(nc12)N1CCC(Cc2ccccc2)CC1C1(C3)C(=O)N(C)C(=O)N(C)C1=O (centres undefined)	S1P2 agonist 17
C=CCn1c(O)c(N=Nc2c(C)n(C)n(-c3ccccc3)c2=O)c(=O)[nH]c1=S	none (no result: S1P2 antag, S1P2 agonist)
Cc1cccc(N2CCc3c2nc2ccccc2c3N)c1	GALR2 antag 30.8! | GALR2 ant conf 35.5 | BLA inhib ctr inactive
O=[N+]([O-])NC1=NCN(Cc2ccco2)CN1Cc1ccco1	none (no result: S1P2 antag, S1P2 agonist)
CCC(C)NC(=O)c1c(N)n(CCCOC)c2nc3ccccc3nc12 (centres undefined)	GALR2 agonist 15.8, S1P2 agonist 24.7
COc1ccc(Cn2c(N)c(C(=O)NCc3ccco3)c3nc4ccccc4nc32)cc1	GALR2 agonist 13 | GALR2 ag confirm 8.6 | BLA act counter 16
Cc1ccc(-n2nc(C)c(C3C(C#N)=C(N)Oc4c3c(=O)oc3ccccc43)c2Cl)cc1 (centres undefined)	none
O=C(COc1ccccc1)Nc1ccc(Cl)cc1C(=O)c1ccccc1	none (no result: S1P2 antag, S1P2 agonist)
Brc1ccc2c(c1)C(OC1CN3CCC1CC3)c1ccccc1CS2 (centres undefined)	none (no result: S1P2 antag, S1P2 agonist)
C=CCn1c(O)c(C(CC)=NCCc2ccccc2)c(=O)[nH]c1=O	GALR2 agonist 11.8 | GALR2 ag confirm inactive | BLA act counter inactive
CCOC(=O)C1CCN(C=C2C(=O)N(C)C(=S)N(C)C2=O)CC1	none (no result: S1P2 antag, S1P2 agonist)
O=C1NC(=O)N(c2ccccc2)C(=O)/C1=C/c1ccc(Sc2ccccc2)o1	S1P2 antag 47
